Screening results: PubChem, Sanford-Burnham Center for Chemical Genomics
A selection: hits, their analogues and other compounds. The true share with any hit is near 4.1%.
MIN6 prolif: inducers of beta-cell replication in MIN6 cells; MIN6 cells proliferation, ATPlite luminescence, 48 h; cells starved in 0.2% serum; 100% = growth in 10% serum; proliferation, % at 10 µM; 330,000 compounds, 0.29% hits;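 active = compounds whose signal lies at least 3.5 SD above the mean of all wells on their plate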;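 note: 0% = DMSO-treated cells in low-serum medium and 100% = 10% serum control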
p-CIP stab down: p/CIP protein destabilization; Q05BA5; F442A p/CIP-EGFP cells, EGFP fluorescence, 16 h; decrease of EGFP signal, % at 10 µM; 290,000 compounds, 0.01% hits; AID 1984;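 active = EGFP signal decrease of at least 30% at 10 µM or well 3 SD below plate mean, unless failing retest; inactive = the rest, including hits failing retest or dose response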
NR3A LBD binder: modulators (binders) of human NR3A ligand-binding domain; NR3A LBD differential scanning fluorimetry, Tm shift; 0% = protein alone, 100% = glycine-bound protein; Tm shift relative to glycine control, % at 25 µM; 340,000 compounds, 2.5% hits;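 active = melting temperature shift of at least 10% of the positive control shift, at one fixed dose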
FAS-TE inh: blocks the thioesterase domain of human fatty acid synthase; P49327; recombinant FAS-TE, OMFH fluorogenic substrate, fluorescence endpoint; 360,000 compounds, 0.67% hits; inhibition, % at 15 µM;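 active = compounds whose normalised, plate-corrected inhibition of enzyme fluorescence in the single-dose primary screen is 50% or more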;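 note: 0% = DMSO with enzyme and 100% = substrate without enzyme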
MPTP block: permeability transition pore inhibition. isolated mouse mitochondria, Ca2+ swelling absorbance, 30 min. inhibition, % at 10 µM. 360,000 compounds, 1.4% hits;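 active = inhibition of 50% or more, scaled per plate between neutral and stimulator controls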;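 note: 0% = DMSO wells given calcium and 100% = 1 mM EGTA wells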
The depositor's hits bear a star; . = no result given.

SMILES	MIN6 prolif	p-CIP stab down	NR3A LBD binder	FAS-TE inh	MPTP block
Cc1ccc(NC(=S)NC(=O)c2ccc(F)cc2)cc1S(=O)(=O)Nc1cccc(Cl)c1	-7	-20	13*	37	1
CCCNC(=O)C1(C)CCN1C(=O)c1cc(C)n(C)n1 (stereo unspecified)	.	.	.	-3	0
CCOC(=O)[C@]12CCCC=C1N(Cc1cccc3ccccc13)C(=O)[C@H](CC(=O)N1CCCC1)C2	.	.	.	4	0
CCc1ccc(NC(=O)NNC(=O)c2cc3ccccc3cc2O)cc1	-1	10	10*	-2	1
CCc1nc(SCCO)c2oc3ccccc3c2n1	1	-2	3	2	0
CN(C)CCN(C(=O)c1ccc2ccccc2c1)c1nc2cc3c(cc2s1)OCCO3	-2	-12	13*	22	0
CCCN=C1N(CC)C[C@@H]2[C@@H]3C(=O)N(Cc4ccccc4)C(=O)[C@@H]3[C@](Cc3ccccc3)(C(=O)OC)N12	.	.	13*	-4	-1
CCC(=O)N1Cc2cc(C(=O)Nc3nccs3)nc(-c3cccc(-c4ccccc4OC)c3)c2[C@H]1CCO	.	.	.	4	-1
COc1ccccc1C(=O)Nc1ccc(Br)c2cccnc12	-1	-3	21*	20	1
O=c1[nH]n(CC2COC3(CCCCC3)O2)c(=O)c2ccccc12 (stereo unspecified)	-1	-4	1	-5	-1
NC(=O)c1ncc(C(F)(F)F)cc1Oc1cccc(C(F)(F)F)c1	0	-5	11*	-5	-4
C/C(=N\Nc1ccc([N+](=O)[O-])cc1)c1ccc2c(c1)OCO2	2	-22	23*	-6	33
COC(=O)c1ccc(NC(=O)c2ccc(NC(=O)c3ccco3)cc2)cc1	-3	-3	25*	-3	0
O=C(Nc1ccc(Oc2ccccc2)cc1)c1csc([C@@H]2O[C@H](CO)[C@H](O)[C@H](O)[C@H]2O)n1	.	.	.	-4	2
N#CC1CC(c2ccccc2)Nc2cc(Cl)ccc2N1 (stereo unspecified)	-6	11	14*	1	0
Fc1cccc(Cc2c(-c3ccco3)nc3c(Cl)cc(C(F)(F)F)cn23)c1	.	.	.	3	-3
CC(=O)c1cccc(Nc2ccc(-c3ccccc3F)nn2)c1	-3	15	-12	0	3
CC1C(O)=C(c2ccccc2)P(=O)(Cc2ccccc2)C1C (stereo unspecified)	.	.	.	-6	0
Clc1ccc2[nH]c(-c3ccccc3)cc2c1	-1	-6	20*	28	3
O=C(CSCc1nc2ccccc2[nH]1)Nc1ccc2ccccc2c1	-3	12	-1	-3	1
Cc1nc(SCc2nc3ccc(Cl)cc3[nH]2)c2oc3ccccc3c2n1	-5	.	-3	6	37
O=C(Nc1cccc(C(F)(F)F)c1)C1(c2ccccc2)CC1	0	-8	12*	10	2
Cc1ccccc1OC1(C)CCN(Cc2ccc(-c3ccccn3)cc2)C1 (stereo unspecified)	.	.	.	19	-1
CCCN1C(C)C(C(=O)OCC)=CN(Cc2cccc(I)c2)S1(=O)=O (stereo unspecified)	.	.	3	21	0
C/C(=N\OC(=O)c1cccc(C)c1)c1sc(-c2ccccc2)nc1C	0	-2	18*	-2	0
SMILES	MIN6 prolif	p-CIP stab down	NR3A LBD binder	FAS-TE inh	MPTP block
O=C(COC(=O)Cc1c[nH]c2ccccc12)Nc1ccc(Cl)cc1	.	.	.	-7	0
COc1cccc(-c2cnc3c(NC(C)=O)cc(-c4cc(OC)c(OC)c(OC)c4)cn23)c1	.	.	.	13	1
O=C1C=CC(=NN=C(c2ccccc2)c2ccccc2)C=C1	.	.	.	24	4
C=CCn1cc(C(=O)NCCOC)c(=O)c2cc(S(=O)(=O)N3CCCCCC3)ccc21	-3	-9	3	-2	1
Cc1ccc2nc(CSc3nc(C)ccc3C#N)[nH]c2c1	-5	-6	29*	10	-1
COc1cc(/C=C(\C#N)C(=O)Nc2ccccn2)ccc1O	-1	4	-2	-5	2
O=c1[nH]c2ccccc2nc1/C=C/c1ccc(F)cc1	-3	-6	-4	-6	-1
CC1(C)CC(=O)C=C(NC2CCCCCC2)C1	0	-8	11*	-6	1
COc1cc(C(=O)O/N=C(\N)c2cccc([N+](=O)[O-])c2)cc(OC)c1OC	0	-10	14*	2	4
COc1ccc(C2CC(c3ccccc3)=NN2c2ccc(Cl)c(C(=O)O)c2)cc1 (stereo unspecified)	-4	13	13*	16	0
Cc1ccc(COc2ccc(/C=N/NC(=O)c3nnn(-c4nonc4N)c3COc3ccc(F)cc3)cc2)cc1	-3	-1	21*	7	2
O=C(NC(=S)Nc1ccccc1O)c1ccc(-c2ccc(Cl)cc2)o1	-4	-4	29*	12	5
CCCCCCc1cc2cc(/C(N)=N/NC(=O)c3ccncc3)c(=O)oc2cc1O	-7	.	-1	-71	-2
NC(=S)n1[nH]c(-c2ccc([N+](=O)[O-])cc2)c(N=Nc2ccc(O)cc2)c1=O	-5	-6	27*	18	8
CCOC(=O)Cn1c(=NC(=O)c2nc3ccccc3s2)sc2cc(S(N)(=O)=O)ccc21	-2	-2	-4	-9	-3
Cc1ccc(/C=N/NC(=O)c2nnn(-c3nonc3N)c2C(C)C)s1	-2	-6	11*	-2	-1
NS(=O)(=O)c1ccc(NC(=S)NCCc2ccccc2)cc1	-2	-18	12*	1	-3
COc1ccc(OC)c(-c2csc(NC(=O)CSc3ccc(Br)cc3)n2)c1	-6	-2	19*	21	39
CCCC(=O)N1CCC1(C)C(=O)Nc1cc(OC)c(OC)c(OC)c1 (stereo unspecified)	.	.	.	-8	0
O=C(Nc1ccccc1N1CCOCC1)c1cccc(Oc2ccccc2)c1	-5	-3	-1	22	2
CC(Oc1ccc(Cl)cc1Cl)c1nc(-c2ccc(NC(=O)c3ccncc3)cc2)no1 (stereo unspecified)	-6	6	22*	32	40
CCOc1ccc(NC(=O)COc2ccc(C(=O)NC(C)c3ccc(S(N)(=O)=O)cc3)cc2OC)cc1 (stereo unspecified)	2	.	0	0	-2
COc1ccc(Cl)cc1NC(=O)CN(C)C(=O)c1cn(-c2ccccc2)nc1-c1cccnc1	-2	.	-6	23	0
O=C(N/N=C/c1ccc(O)c(Br)c1)c1cc2c(ccc3ccccc32)o1	-4	-6	35*	1	1
COCCNC(=O)COC(=O)c1cccnc1SC	-4	-2	-2	-1	-4
CCCCC1(c2ccc(F)cc2)NC(=O)N(CC(=O)Nc2ccc(N3CCOCC3)cc2)C1=O (stereo unspecified)	-1	.	12*	3	2
